Where a name gives a salt, the structure may show the parent alone.
Assays:
Details in all cases: compound concentration in added solution (µM; 5 µl added to 20 µl cells): 10; 18 h
A431 [1] = assay: LBPA endosome anti-LBPA integrated intensity (sum per cell), Z-score; higher = more LBPA staining
Method in brief: (§1)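 After 18 h on 5 µl of 10 µM compound solution in duplicate 384-well imaging plates, HeLa MZ or A431 cells, seeded at 3,500 per well in 20 µl, were fixed with 4% PFA. They were then labelled with 6C4 anti-LBPA antibody, filipin, propidium iodide and CellTracker green, and four 20× fields were recorded per well. Integrated LBPA or filipin intensity per cell, whole-cell or within LBPA endosomes, came from MetaXpress segmentation and was normalised to Z-scores in AcuityXpress.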

HeLa MZ [2] = assay: as above
Method in brief: as §1

A431 [3] = assay: whole-cell filipin (free cholesterol) integrated intensity, Z-score; higher = more cholesterol staining
Method in brief: as §1

HeLa MZ [4] = assay: as above
Method in brief: as §1

A431 [5] = assay: filipin (cholesterol) integrated intensity within LBPA endosomes, Z-score; higher = more cholesterol in LBPA endosomes
Method in brief: as §1

HeLa MZ [6] = assay: as above
Method in brief: as §1

Structure (SMILES)	LBPA endosome anti-LBPA integrated intensity (z-score) (A431 [1])	LBPA endosome anti-LBPA integrated intensity (z-score) (HeLa MZ [2])	whole-cell filipin (z-score) (A431 [3])	whole-cell filipin (z-score) (HeLa MZ [4])	filipin (z-score) (A431 [5])	filipin (z-score) (HeLa MZ [6])
Cc1onc(-c2c(F)cccc2Cl)c1C(=O)N[C@@H]1C(=O)N2[C@@H]1SC(C)(C)[C@@H]2C(=O)O [Flucloxacillin sodium]	-0.384	0.147	-0.112	-0.558	-0.348	-0.62
C#C[C@]1(O)CC[C@H]2[C@@H]3CCC4=CC(=O)CC[C@@H]4[C@H]3CC[C@@]21C [Norethindrone]	-0.462	-0.0403	-0.665	-0.306	-0.425	-0.487
OCCN1CCN(CC/C=C2/c3ccccc3Sc3ccc(Cl)cc32)CC1 [Zuclopenthixol hydrochloride]	3.18	1.68	0.421	0.439	2.79	2.86
CC(=O)Oc1cccc2c1C(=O)c1c(OC(C)=O)cc(C(=O)O)cc1C2=O [Diacerein]	-0.503	-0.299	-0.484	0.525	-0.459	-0.327
CN(C(=O)CN(CCO)CC(=O)N(C)C(C)(C)Cc1ccccc1)C(C)(C)Cc1ccccc1 [Oxethazaine]	1.71	0.996	1.26	0.298	1.53	2.17
CN1[C@@H]2CC[C@H]1C[C@@H](OC(c1ccccc1)c1ccccc1)C2 [Benztropine mesylate]	2.51	2.77	3.07	3.74	2.51	2.8
C[C@]1(Cn2ccnn2)[C@H](C(=O)O)N2C(=O)C[C@H]2S1(=O)=O [Tazobactam]	-0.572	-0.303	-0.35	0.00122	-0.502	-0.538
OCCN1CCN(CCCN2c3ccccc3C=Cc3ccccc32)CC1 [Opipramol dihydrochloride]	0.228	1.81	0.629	-0.0646	0.712	1.15
C1N2CN3CN1CN(C2)C3 [Methenamine]	-0.374	0.113	-0.146	0.773	-0.379	-0.0431
NC(=O)c1cnccn1 [Pyrazinamide]	-0.586	-0.505	-0.486	-0.665	-0.578	-0.581
Cc1onc(-c2c(Cl)cccc2Cl)c1C(=O)N[C@@H]1C(=O)N2[C@@H]1SC(C)(C)[C@@H]2C(=O)O [Dicloxacillin sodium salt hydrate]	-0.319	-0.38	-0.616	-0.567	-0.395	-0.582
CCc1cccc(CC)c1NC(=O)CN(CC(=O)O)CC(=O)O [Etifenin]	-0.633	-1.24	-0.798	-0.697	-0.521	-0.638
CC[C@H]1OC(=O)[C@H](C)[C@@H](O[C@H]2C[C@@](C)(OC)[C@@H](O)[C@H](C)O2)[C@H](C)[C@@H](O[C@@H]2O[C@H](C)C[C@H](N(C)C)[C@H]2O)[C@](C)(O)C[C@@H](C)C(=O)[C@H](C)[C@@H](O)[C@]1(C)O [Erythromycin]	0.476	-0.196	0.409	-0.0449	0.977	0.203
CN1C(=O)CC(c2ccccc2)C1=O (configuration not stated) [Phensuximide]	-0.488	-0.914	-0.489	-0.774	-0.376	-0.653
CCOc1ccccc1OC(c1ccccc1)C1CNCCO1 (configuration not stated) [Reboxetine mesylate]	-0.315	0.133	-0.477	-0.595	-0.205	-0.384
C[C@]12C=CC(=O)C=C1CC[C@H]1[C@@H]3C[C@@H](O)[C@](O)(C(=O)CO)[C@@]3(C)C[C@H](O)[C@@]12F [Triamcinolone]	-0.203	-0.607	-0.346	-0.264	-0.211	-0.572
CC(=O)O[C@H]1C[C@@]2(C)[C@@H](C[C@@H](O)[C@H]3[C@@]4(C)CC[C@@H](O)[C@@H](C)[C@@H]4CC[C@@]32C)/C1=C(\CCC=C(C)C)C(=O)O [Fusidic acid sodium salt]	-0.322	0.503	-0.581	0.0569	-0.49	-0.416
N[C@@H](Cc1ccc(O)c(O)c1)C(=O)O [Levodopa]	-0.339	-0.518	-0.462	-0.115	-0.332	-0.358
c1ccc(CN(CC2=NCCN2)c2ccccc2)cc1 [Antazoline hydrochloride]	-0.107	0.686	-0.0849	0.249	-0.0343	0.301
N=C(N)NS(=O)(=O)c1ccc(N)cc1 [Sulfaguanidine]	-0.422	-1.14	-0.502	-0.128	-0.444	-0.493
COc1ccc([C@@H]2CC(=O)c3c(O)cc(O[C@@H]4O[C@H](CO[C@@H]5O[C@@H](C)[C@H](O)[C@@H](O)[C@H]5O)[C@@H](O)[C@H](O)[C@H]4O)cc3O2)cc1O [Hesperidin]	-0.494	-1.29	-0.6	-0.779	-0.447	-0.68
O=C(Cn1ccnc1[N+](=O)[O-])NCCO [Etanidazole]	-0.499	-0.402	-0.226	0.609	-0.413	-0.325
CC(C)(Oc1ccc(C2CC2(Cl)Cl)cc1)C(=O)O (configuration not stated) [Ciprofibrate]	-0.486	-0.255	-0.125	-0.278	-0.419	-0.482
CCC1NC(=O)c2cc(S(N)(=O)=O)c(Cl)cc2N1 (configuration not stated) [Quinethazone]	-0.328	-1.04	0.366	0.147	-0.404	-0.386
C#CCN(C)CCCOc1ccc(Cl)cc1Cl [Clorgyline hydrochloride]	-0.292	0.155	-1.09	-0.252	-0.435	-0.359
Cn1c(=O)c2c(ncn2CCO)n(C)c1=O [Etofylline]	-0.487	-1.05	-0.938	-1.17	-0.451	-0.58
C[C@H]1C[C@@H]2[C@H]([C@@H](O)C[C@@]3(C)[C@H]2CC[C@]3(O)C(=O)CO)[C@@]2(C)C=CC(=O)C=C12 [Methylprednisolone, 6-alpha]	-0.113	0.0903	-0.236	-0.329	-0.297	-0.497
